Our source for the growth values is PubChem BioAssay (NCI).

Test systems include SR leukemia; RPMI-8226 leukemia; OVCAR-8 ovarian; OVCAR-5 ovarian; OVCAR-4 ovarian; SK-OV-3 ovarian; IGROV1 ovarian; OVCAR-3 ovarian; HS 578T breast; NCI/ADR-RES ovarian; T-47D breast; BT-549 breast; MDA-MB-435 melanoma; SW-620 colon; MCF7 breast; HCT-116 colon; KM12 colon; HCC-2998 colon.
Common to all, as to experiment: NCI-60 one-dose screen, 48 h (100 = growth as untreated, 0 = no growth, -100 = all killed)
Common to all, as to conditions: 10 µM unless noted

Compounds without any hit were thinned out: in the full panel of roughly 83,000, 20% have a hit.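 Assay: single dose, 48 h. Readout: percent growth (0 = no net growth; negative = cell death). Active: <10.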 Unmarked numbers belong to inactive results. Calls of active or inactive are those of the source.

With `COc1cccc(/C=C2\COc3ccc(O)cc3C2=O)c1`, the growth in the assay on SR leukemia was 5.49% (active); in the assay on RPMI-8226 leukemia it was -24.8% (active); in the assay on OVCAR-8 ovarian, 80.7%; in the assay with OVCAR-5 ovarian, 101%; in the assay on OVCAR-4 ovarian, 95%; in the assay on SK-OV-3 ovarian it was 114%. The growth was 84.4% with IGROV1 ovarian; 78.4% in the assay on OVCAR-3 ovarian; 91.1% in the assay with HS 578T breast; 89.9% with NCI/ADR-RES ovarian; 47.5% in the assay with T-47D breast; 78% in the assay on BT-549 breast. For the same compound, the growth with MDA-MB-435 melanoma was 52.8%; in the assay with SW-620 colon it was 18.1%; in the assay with MCF7 breast it was 4.96% (active); with HCT-116 colon it was 32.8%; in the assay with KM12 colon it was 43.7%.

`COc1ccc(-c2cc(-c3ccc(OC)cc3)nc(NCCCNc3ccnc4cc(Cl)ccc34)n2)cc1`: the growth is 5.81% (active) in the assay on SR leukemia; 7.42% (active) in the assay on RPMI-8226 leukemia; -51.3% (active) with OVCAR-8 ovarian; 105% with OVCAR-5 ovarian; -16.5% (active) in the assay on OVCAR-4 ovarian; 76.8% in the assay on SK-OV-3 ovarian. Moreover, the growth in the assay with IGROV1 ovarian is -62.6% (active); in the assay on OVCAR-3 ovarian, 91.7%; in the assay on HS 578T breast, 83.5%; with NCI/ADR-RES ovarian, 71.7%; in the assay with T-47D breast it was 89.3%; with BT-549 breast it was 81.2%. Besides, the growth in the assay with MDA-MB-435 melanoma is -69.9% (active); in the assay on SW-620 colon it was -39.7% (active); in the assay on MCF7 breast it was -54.2% (active); in the assay with HCT-116 colon, -84.9% (active); with KM12 colon, 44.8%.

Turning to `CCCCCCCCn1ccc2cc(NC(=O)Cn3cc(CN4CCOCC4)nn3)ccc21`, the growth was 87.6% in the assay on SR leukemia; 94.8% in the assay on RPMI-8226 leukemia; 102% in the assay on OVCAR-8 ovarian; 91.1% in the assay with OVCAR-5 ovarian; 99.5% with OVCAR-4 ovarian; 111% in the assay with SK-OV-3 ovarian. In addition, the growth in the assay with IGROV1 ovarian is 96.4%; in the assay on OVCAR-3 ovarian, 98.2%; with HS 578T breast it was 90%; in the assay with NCI/ADR-RES ovarian it was 115%; in the assay on T-47D breast it was 93.4%; in the assay with BT-549 breast it was 78.2%. In addition, the growth in the assay with MDA-MB-435 melanoma is 99.7%; in the assay with MCF7 breast, 89.5%; in the assay with HCT-116 colon, 92.5%; with HCC-2998 colon, 113%; with KM12 colon, 93.3%.

As to `Cc1ccc(/C=C2\CN(C(=O)C(Cl)Cl)C/C(=C\c3ccc(C)cc3)C2=O)cc1`, the growth in the assay with SR leukemia was 1.68% (active); in the assay with RPMI-8226 leukemia it was -19.3% (active); in the assay on OVCAR-8 ovarian, 4.74% (active); in the assay on OVCAR-5 ovarian it was -44.6% (active); with OVCAR-4 ovarian, 25%; with SK-OV-3 ovarian it was 29%. Moreover, the growth in the assay with IGROV1 ovarian was -58.8% (active); with OVCAR-3 ovarian, -97.8% (active); in the assay on HS 578T breast, 9.67% (active); in the assay on NCI/ADR-RES ovarian, 8.57% (active); in the assay on T-47D breast, -29% (active); in the assay with BT-549 breast it was -15.3% (active). Moreover, the growth with MDA-MB-435 melanoma is -75.1% (active); in the assay with SW-620 colon it was -66.6% (active); with MCF7 breast it was -32.1% (active); in the assay on HCT-116 colon, -84.6% (active); in the assay with KM12 colon, -65.8% (active).

Take `CO[C@H](C(=O)[C@@H](O)[C@@H](C)O)[C@@H]1Cc2cc3cc(O[C@H]4C[C@@H](O[C@H]5C[C@@H](O)[C@H](O)C(C)O5)[C@H](O)C(C)O4)c(C)c(O)c3c(O)c2C(=O)[C@H]1O[C@H]1C[C@@H](O[C@H]2C[C@@H](O[C@H]3C[C@@H](OC)[C@H](O)C(C)O3)[C@@H](O)C(C)O2)C(O)(O)C(C)O1` (some centres undefined): the growth in the assay on SR leukemia was 13.5%; with RPMI-8226 leukemia, 9.26% (active); with OVCAR-8 ovarian, 9.53% (active); in the assay on OVCAR-5 ovarian it was 14.5%; in the assay with OVCAR-4 ovarian, 21.7%; in the assay with SK-OV-3 ovarian it was 14.6%. Also, the growth was 22.3% with IGROV1 ovarian; 9.32% (active) in the assay on OVCAR-3 ovarian; 25.3% in the assay on HS 578T breast; 87.3% in the assay on NCI/ADR-RES ovarian; 0.438% (active) with T-47D breast; -20.1% (active) in the assay with BT-549 breast. Moreover, the growth was -30.5% (active) with MDA-MB-435 melanoma; 22% with SW-620 colon; 4.2% (active) in the assay on MCF7 breast; 6.1% (active) in the assay with HCT-116 colon; 9.69% (active) with KM12 colon.

With `C#CCn1cnc2c(Nc3cccc(NC(=O)CCl)c3)ncnc21`, the growth in the assay on SR leukemia is 9.78% (active); in the assay on RPMI-8226 leukemia, 10.4%; with OVCAR-8 ovarian, 50%; with OVCAR-5 ovarian, 43.7%; in the assay on OVCAR-4 ovarian, 26.9%; with SK-OV-3 ovarian, 49.6%. The growth is 7.54% (active) in the assay with IGROV1 ovarian; 31.6% in the assay on OVCAR-3 ovarian; 50% in the assay with HS 578T breast; 49.1% in the assay with NCI/ADR-RES ovarian; 34.7% with T-47D breast; 35.1% in the assay with BT-549 breast. Further, the growth with MDA-MB-435 melanoma was 22.6%; in the assay with SW-620 colon, 20.6%; with MCF7 breast, 14.1%; in the assay on HCT-116 colon it was 12.9%; in the assay on KM12 colon, 37.7%.

`CC1(C)C2CC=C(/C=N/NC(=O)C3CCC(=O)N3)C1C2` (centres undefined): the growth was 116% in the assay on SR leukemia; 103% in the assay on RPMI-8226 leukemia; 105% with OVCAR-8 ovarian; 107% in the assay with OVCAR-5 ovarian; 101% in the assay with OVCAR-4 ovarian; 106% with SK-OV-3 ovarian. In addition, the growth in the assay on IGROV1 ovarian is 109%; with OVCAR-3 ovarian, 112%; in the assay with HS 578T breast, 104%; with NCI/ADR-RES ovarian it was 105%; in the assay with T-47D breast it was 107%; with BT-549 breast, 105%. In addition, the growth is 106% in the assay on MDA-MB-435 melanoma; 104% in the assay with SW-620 colon; 99.1% with MCF7 breast; 108% in the assay on HCT-116 colon; 119% with HCC-2998 colon; 106% in the assay on KM12 colon.

Take `Cc1nc2ccccc2c(/C=C/c2ccc(C(F)(F)F)cc2)c1C(=O)/C=C/c1ccccc1`: the growth is 8.57% (active) in the assay on SR leukemia; -17.8% (active) with RPMI-8226 leukemia; -13% (active) in the assay with OVCAR-8 ovarian; -75.7% (active) with OVCAR-5 ovarian; -1.62% (active) in the assay with OVCAR-4 ovarian; 48.2% with SK-OV-3 ovarian. For the same compound, the growth was -37.3% (active) in the assay on IGROV1 ovarian; -62.7% (active) in the assay on OVCAR-3 ovarian; -0.739% (active) with HS 578T breast; -33.8% (active) in the assay on NCI/ADR-RES ovarian; -18.6% (active) with T-47D breast; -0.148% (active) in the assay on BT-549 breast. Besides, the growth was -39.2% (active) with MDA-MB-435 melanoma; -40.8% (active) with SW-620 colon; 4.74% (active) in the assay with MCF7 breast; -74.9% (active) in the assay with HCT-116 colon; 4.07% (active) in the assay with KM12 colon.

With `N#Cc1c(-c2ccccc2)cc(-c2ccccc2)n(CCCC(=O)NO)c1=O`, the growth in the assay with SR leukemia was 7.72% (active); with RPMI-8226 leukemia, 11.3%; in the assay with OVCAR-8 ovarian it was 12.5%; with OVCAR-5 ovarian, 28.9%; in the assay with OVCAR-4 ovarian, 29.6%; in the assay on SK-OV-3 ovarian, 36.1%. Also, the growth in the assay with IGROV1 ovarian is 25.4%; in the assay with OVCAR-3 ovarian, 8.36% (active); in the assay with HS 578T breast, 19.7%; in the assay with NCI/ADR-RES ovarian, -5.36% (active); in the assay on T-47D breast, 18.7%; with BT-549 breast, 53.9%. In addition, the growth was -12.4% (active) with MDA-MB-435 melanoma; 17.3% in the assay with SW-620 colon; 22.5% in the assay with MCF7 breast; 7.06% (active) in the assay with HCT-116 colon; 24.9% in the assay on KM12 colon.
